Assay outcomes as filed in PubChem BioAssay.
LGR2 antag: Drosophila LGR2 receptor signaling inhibition. HEK293 LGR2, CRE-luciferase, bursicon-stimulated, 4 h. inhibition, % at 9.99 µM. 380,000 compounds, 0.35% hits;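 active = drop in luminescence signal, shown as inhibition above about 50% in the replicate tests, limit read from the data, passing the limit was not always enough; inconclusive = probably only some replicates passing the limit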;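 note: agonist challenge used bursicon conditioned medium at about half maximal strength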
CFTR F508del cor: CFTR F508del correction in bronchial cells; CFBE cells, YFP halide quenching; stimulated with forskolin plus potentiator P3; % fluorescence drop versus neutral controls; activity (quench increase), % at 7.58 µM; 350,000 compounds, 0.36% hits; AID 720511;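 active = mean added fluorescence quench of at least 8% versus neutral control, with both replicates also reaching 8%; inconclusive = only one of the mean or replicate conditions met; inactive = mean below 8% and not both replicates reaching 8%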;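 note: cells transiently co-express mutant CFTR-F508del with the halide-sensitive YFP; corrector assay measuring rescue of mutant channel to the surface after 24 h compound exposure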
PAX8 inh HTS: PAX8 transcriptional activity inhibition. RMG-I TPO-luciferase reporter, SteadyGlo, 24 h. inhibition, % at 12.6 µM. 360,000 compounds, 1.2% hits. AID 652154;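 active = mean replicate inhibition at least 60% with every replicate also reaching 60%; inconclusive = only one of the two criteria is met; inactive = mean below 60% and not all replicates reaching 60%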;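 note: luciferase light reporting Pax8 driven TPO promoter activity; plate controls were median of neutral control wells for no effect and mitoxantrone controls for full effect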
EWS-Fli inh: inhibitors of EWS/Fli oncoprotein transcriptional activity | A673 NR0B1-luciferase reporter, viability-normalised | 350,000 compounds, 0.67% hits | inhibition, % at 12.6 µM;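 active = mean inhibition of at least 50% after viability correction, with every replicate also passing that limit; inconclusive = mean reaches 50% but only one of two replicates passes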;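 note: firefly luciferase signal divided by Alamar Blue viability fluorescence both relative to DMSO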
* marks the source's active call; other numbers are inactive results; ? = inconclusive; nt = no result shown; ! = not active in a repeat. A selection: hits, their analogues and other compounds. The true share with any hit is near 1.8%.

SMILES	LGR2 antag	CFTR F508del cor	PAX8 inh HTS	EWS-Fli inh
O=C(Nc1cccc2cccnc12)c1cc(F)c(F)cc1Cl	-31	0	-16	-44
COc1cccc(NC(=O)N2CC(=O)N3[C@@H](CO)[C@H](c4ccc(C#CC5CCCCC5)cc4)[C@@H]3C2)c1	10	5	7	-8
CCCN1CCc2[nH]c(=S)[nH]c(=O)c2C1	-3	-5	72*	-10
OCC1OC(n2cnc3c(NCCc4ccccc4)ncnc32)C(O)C1O (configuration not stated)	-38	5	-22	-24
CN(C)CC(=O)N1CCCCN2[C@@H](CO)[C@H](c3ccc(/C=C/c4ccccc4)cc3)[C@@H]2C1	1	-8	67*	23
O=c1cc(-c2ccc(O)cc2)oc2c(O)c(O)c(O)c(O)c12	4	-2	nt	8
Cc1ccc(NC(=O)Nc2nnc(-c3ccccc3)o2)cc1	-41	nt	-83	-38
CCOC(=O)CCn1c(=S)n(CCC(=O)OCC)c2ccccc21	-4	-1	-2	0
C[C@@H]1CCCCO[C@@H](CN(C)Cc2ccc(C(F)(F)F)cc2)[C@@H](C)CN([C@@H](C)CO)C(=O)c2cc(NS(=O)(=O)c3ccc(F)cc3)ccc2O1	7	2	86*	0
CC(=O)O[C@@H]1C[C@H]2C(C)(C)C(=O)C=C[C@]2(C)[C@H]2CC[C@@]3(C)[C@H](c4ccoc4)OC(=O)[C@H]4O[C@]43[C@@]21C	47	-5	75*	13
C[C@@H]1CN([C@@H](C)CO)C(=O)c2cc(NC(=O)Nc3cccc4ccccc34)ccc2O[C@@H](C)CCCCO[C@H]1CN(C)CC1CCCCC1	9	0	-21	91*
CCOC(=O)c1cnc2ccc(C(=O)OC)cc2c1Nc1ccc(C(=O)O)cc1	-20	0	104*	8
Cc1ccc(-c2cc(O)cc3sc(=O)oc23)cc1C	-16	-1	10	-7
O=[N+]([O-])c1ccc(S(=O)(=O)c2ccccc2)nc1	52*	-2	109*	58*
Cc1nc(NC(=O)CSc2nnc(C)n2CC2CCCO2)sc1C (configuration not stated)	nt	nt	11	nt
CC(=NNc1cc(C)c2cc(C)ccc2n1)c1ccccn1	-83	-3	69*	30
C[C@H](CO)N1C[C@H](C)[C@@H](CN(C)Cc2ccc(Cl)c(Cl)c2)OCCCC[C@H](C)Oc2ccc(NC(=O)NC3CCCCC3)cc2C1=O	22	-2	1	19
COCC(=O)Nc1ccc2c(c1)[C@H]1C[C@@H](CC(=O)NCc3ccc(-c4ccccc4)cc3)O[C@@H](CO)[C@H]1O2	3	0	18	5
O=[N+]([O-])c1cccc(N=Nc2ccc(O)cc2O)c1	19	4	81*	-18
C[C@H]1CN([C@@H](C)CO)C(=O)c2cccc(NC(=O)NC3CCCCC3)c2O[C@@H]1CN(C)S(=O)(=O)c1ccc(Cl)cc1	-20	0	-1	14
COc1cccc(-c2cnc3c(NC=O)cc(-c4ccc(OC)cc4OC)cn23)c1	-28	3	99*	32
CCn1cc(C(=O)NCC(OC)OC)c(=O)c2cc(S(=O)(=O)N(C)C3CCCCC3)ccc21	10	0	5	24
CCCC(NCC(O)COc1ccc(-c2ccccc2)cc1)c1ccccc1 (configuration not stated)	75*	-2	17	42
C/C=C/c1cnc2c(c1)C(=O)N([C@@H](C)CO)C[C@H](C)[C@@H](CN(C)C(=O)Nc1cccc(OC)c1)O2	-3	0	6	0
O=C(CNS(=O)(=O)c1ccccc1)Nc1ccc(F)cc1F	5	-2	-6	1
SMILES	LGR2 antag	CFTR F508del cor	PAX8 inh HTS	EWS-Fli inh
CC(C)NC(=O)N(C)C[C@@H]1Oc2ncc(C#Cc3ccccc3F)cc2C(=O)N([C@H](C)CO)C[C@@H]1C	5	2	nt	-4
COc1cc2c3nnc(-c4ccc(F)cc4)c-3cn(Cc3ccc(F)cc3)c2cc1OC	-22	2	26	35
CN1C(=O)c2cc(NC(=O)c3ccc(Cl)cc3)ccc2OC[C@H]2O[C@@H](CC(=O)NCc3cccc(F)c3)CC[C@@H]21	-1	-1	17	6
CC(C)CC#Cc1ccc([C@H]2[C@H](CO)N3C(=O)CN(C(=O)Nc4cc(F)ccc4F)C[C@@H]23)cc1	4	11*	9	5
Cc1nc(SCC(=O)N(C)C2(C#N)CCCCC2)c2ccccc2n1	0	-2	62*	-8
Cc1cc(N=Cc2c(O)n(-c3cccc(C(F)(F)F)c3)c(=O)c3ccccc23)no1	-30	nt	-15	nt
COc1ccc2sc3cccc(NCCN(C)C)c3c(=O)c2c1	-4	12*	-38	-25
C[C@@H]1CCCCO[C@@H](CN(C)Cc2ccc(Cl)c(Cl)c2)[C@H](C)CN([C@H](C)CO)C(=O)c2cc(NC(=O)NC3CCCCC3)ccc2O1	4	1	65*	-13
COc1cccc2c1C(=O)c1c(O)c3c(c(O)c1C2=O)C[C@@](O)(C(C)=O)C[C@@H]3O[C@H]1C[C@H](N)[C@H](O)[C@H](C)O1	100*	75*	114*	70*
COc1ccc(-c2cc(NC=O)c3ncc(-c4ccc(C(C)=O)cc4)n3c2)cn1	5	3	65*	43
CCOC(=O)/C(=C\C=C1/Sc2ccccc2N1CC)C(C)=O	9	nt	-42	nt
CC(=O)Nc1cccc(-c2cc(NC=O)c3ncc(-c4ccc(C(C)=O)cc4)n3c2)c1	0	4	71*	7
Nc1nc2c(ncn2C2C[C@H](O)[C@@H](CO)O2)c(=O)[nH]1 (some centres not stated)	35	1	-4	8
COCC(=O)N1C[C@@H]2[C@H](c3ccccc31)[C@H](CO)N2Cc1ccc(OC)cc1	-18	10*	8	10
COc1ccc(-n2ncc3c(N(C)C4CCCCC4)ncnc32)cc1	94*	0	-34	78*
CCN(CC(=O)Nc1c(F)cccc1F)C(=O)c1cc(S(=O)(=O)N(CC)CC)ccc1N1CCCCC1	1	2	88*	nt
COc1ccc(CC2=CC(=O)c3ccccc3C2=O)cc1	-8	3	18	69*
C[C@@H]1CN([C@H](C)CO)S(=O)(=O)c2ccc(C#Cc3ccccc3F)cc2O[C@@H]1CN(C)CC1CCOCC1	3	-1	37	-15
C[C@@H]1CCCCO[C@@H](CN(C)Cc2ccc(C(F)(F)F)cc2)[C@H](C)CN([C@@H](C)CO)C(=O)c2cc(NS(=O)(=O)c3ccc(F)cc3)ccc2O1	-1	2	105*	71*
CO[C@@]12[C@@H]3N[C@@H]3CN1C1=C(C(=O)C(N)=C(C)C1=O)[C@@H]2COC(N)=O	-18	14*	48	27
CC(=O)NC(CCc1ccc(Cl)c(Cl)c1)c1cccc(O)c(=O)c1 (configuration not stated)	nt	0	91*	-3
Cc1c2cc(O)c(=O)cc-2oc2cc(O)c(O)cc12	21	17*	nt	-10
N#C/C(=C\c1cc(Cl)cc(Cl)c1O)C(=O)NC1CCCCC1	5	-4	nt	-11
O=C1CCC[C@@H]2CC(Nc3ccc(F)cc3F)C[C@@H]3CCN1[C@H]23 (some centres not stated)	-6	-1	-6	-11
COc1ccccc1C#Cc1ccc2c(c1)O[C@@H](CN(C)Cc1cccnc1)[C@H](C)CN([C@@H](C)CO)S2(=O)=O	43	9.5*	68*	15
Cc1cc2ccccn2c1C(=O)c1cccc([N+](=O)[O-])c1	-7	-2	5	-6
